Holding throughout (test): DAPPL (digital affinity profiling via proximity ligation, sequencing); 10 mM Tris-HCl pH 7.5, 50 mM NaCl, 1 mM DTT, 4% glycerol, room temperature, 30 min; GST-TFs on glutathione beads, 16-mer random dsDNA library, 0.1% formaldehyde crosslink after washing; high values mean tight binding
What all share (conditions): protein: recombinant; tags: N-terminal GST; dsDNA, one strand shown

Assay [1] addresses T1, ELK1 (Homo sapiens, UniProt P19419 1-428).
T1 sequence: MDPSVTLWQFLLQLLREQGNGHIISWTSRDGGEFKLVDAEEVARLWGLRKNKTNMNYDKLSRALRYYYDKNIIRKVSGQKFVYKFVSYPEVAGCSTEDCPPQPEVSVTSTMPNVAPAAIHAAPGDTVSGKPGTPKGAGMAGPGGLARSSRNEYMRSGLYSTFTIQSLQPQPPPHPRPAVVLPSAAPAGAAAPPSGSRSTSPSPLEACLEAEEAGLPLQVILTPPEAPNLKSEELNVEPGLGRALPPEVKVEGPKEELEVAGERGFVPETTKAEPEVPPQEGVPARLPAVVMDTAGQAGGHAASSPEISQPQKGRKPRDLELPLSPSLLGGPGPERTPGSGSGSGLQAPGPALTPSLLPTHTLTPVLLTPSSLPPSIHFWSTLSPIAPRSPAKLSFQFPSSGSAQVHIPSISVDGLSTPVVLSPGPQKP
In short, it runs like this:
(§1)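 Binding signal is given per hexamer as its read frequency for a factor divided by its frequency in the tag-only sample. GST-fused human transcription factors were expressed in yeast, captured on glutathione beads, barcoded with DNA and pooled with that sample, then incubated with 200 nmole of a 16-mer random double-stranded DNA library in Tris/NaCl/DTT/glycerol buffer for 30 min at room temperature. The pools were then washed, crosslinked, proximity-ligated, amplified by PCR and sequenced on an Illumina NextSeq500.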

In assay [2] the target is T2, GABPA (Homo sapiens, UniProt Q06546 1-454).
T2 sequence: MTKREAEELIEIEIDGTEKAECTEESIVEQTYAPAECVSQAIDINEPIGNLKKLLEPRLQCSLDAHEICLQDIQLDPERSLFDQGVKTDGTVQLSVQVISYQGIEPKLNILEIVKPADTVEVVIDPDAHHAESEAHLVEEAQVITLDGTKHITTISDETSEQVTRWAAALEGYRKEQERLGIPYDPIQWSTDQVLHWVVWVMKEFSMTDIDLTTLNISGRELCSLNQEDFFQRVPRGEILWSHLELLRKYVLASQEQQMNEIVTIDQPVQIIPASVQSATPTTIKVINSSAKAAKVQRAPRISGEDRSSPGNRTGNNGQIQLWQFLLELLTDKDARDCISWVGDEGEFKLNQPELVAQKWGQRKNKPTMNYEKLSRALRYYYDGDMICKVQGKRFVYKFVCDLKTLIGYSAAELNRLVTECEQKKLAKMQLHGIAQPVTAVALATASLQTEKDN
Put shortly: as §1

The target in assay [3] is ELF1 (Homo sapiens, UniProt P32519 1-619). Put shortly:
as §1

The target in assay [4] is T3, EHF (Homo sapiens, UniProt Q9NZC4 1-300).
T3 sequence: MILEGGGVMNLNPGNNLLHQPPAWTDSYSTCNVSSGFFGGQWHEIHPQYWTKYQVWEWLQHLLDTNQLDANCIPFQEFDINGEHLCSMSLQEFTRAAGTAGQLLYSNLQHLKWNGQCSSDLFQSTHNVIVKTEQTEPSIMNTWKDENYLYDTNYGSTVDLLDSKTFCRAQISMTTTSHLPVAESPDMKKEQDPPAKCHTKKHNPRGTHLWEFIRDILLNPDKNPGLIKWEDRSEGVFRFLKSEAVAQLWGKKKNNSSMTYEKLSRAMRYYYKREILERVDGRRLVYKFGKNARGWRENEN
Put shortly:
as §1

Assay [5] concerns the target SPI1 (Homo sapiens, UniProt P17947 1-270). In short, it runs like this:
as §1

Assay [6] has as its target T4, ELK4 (Homo sapiens, UniProt P28324-2 1-405).
T4 sequence: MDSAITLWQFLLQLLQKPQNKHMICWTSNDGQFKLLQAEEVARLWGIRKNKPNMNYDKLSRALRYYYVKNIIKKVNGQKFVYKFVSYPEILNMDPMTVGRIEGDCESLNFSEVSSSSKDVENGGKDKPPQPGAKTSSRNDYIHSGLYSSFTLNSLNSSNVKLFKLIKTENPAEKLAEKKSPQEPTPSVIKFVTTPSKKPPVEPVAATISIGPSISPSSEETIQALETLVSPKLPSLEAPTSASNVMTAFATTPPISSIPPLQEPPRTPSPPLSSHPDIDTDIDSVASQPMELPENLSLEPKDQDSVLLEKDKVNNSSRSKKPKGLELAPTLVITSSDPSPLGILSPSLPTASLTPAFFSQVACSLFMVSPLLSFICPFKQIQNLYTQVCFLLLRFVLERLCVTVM
Put shortly:
as §1

In assay [7] the target is T5, ETV2 (Homo sapiens, UniProt O00321 1-342).
T5 sequence: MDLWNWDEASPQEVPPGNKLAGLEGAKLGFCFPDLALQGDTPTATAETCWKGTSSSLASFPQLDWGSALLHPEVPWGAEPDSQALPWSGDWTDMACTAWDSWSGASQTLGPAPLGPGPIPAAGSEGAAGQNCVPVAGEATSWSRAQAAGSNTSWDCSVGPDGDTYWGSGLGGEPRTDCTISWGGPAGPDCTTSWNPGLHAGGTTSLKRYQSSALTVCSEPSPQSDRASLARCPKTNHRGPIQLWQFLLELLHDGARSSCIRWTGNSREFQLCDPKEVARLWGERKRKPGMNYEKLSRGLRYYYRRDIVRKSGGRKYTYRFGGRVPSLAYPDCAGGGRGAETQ
Put shortly:
as §1

The target of assay [8] is T6, ELF3 (Homo sapiens, UniProt P78545 1-371).
T6 sequence: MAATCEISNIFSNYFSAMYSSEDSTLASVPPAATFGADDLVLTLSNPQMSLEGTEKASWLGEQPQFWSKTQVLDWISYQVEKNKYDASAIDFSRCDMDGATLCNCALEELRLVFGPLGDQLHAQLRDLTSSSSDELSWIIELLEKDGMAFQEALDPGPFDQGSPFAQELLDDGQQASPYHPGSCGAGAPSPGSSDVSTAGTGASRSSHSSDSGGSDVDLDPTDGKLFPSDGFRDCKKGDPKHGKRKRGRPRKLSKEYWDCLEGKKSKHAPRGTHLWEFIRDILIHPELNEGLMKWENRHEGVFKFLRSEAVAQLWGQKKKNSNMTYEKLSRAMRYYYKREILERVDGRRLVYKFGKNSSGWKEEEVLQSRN
Put shortly:
as §1

Assay [9] has as its target CRX (Homo sapiens, UniProt O43186 1-299). Put shortly: as §1
In assay [10] the target is ETV1 (Homo sapiens, UniProt P50549 1-477). In short, it runs like this: as §1
Assay [11] has as its target T7, ETS2 (Homo sapiens, UniProt P15036 1-469).
T7 sequence: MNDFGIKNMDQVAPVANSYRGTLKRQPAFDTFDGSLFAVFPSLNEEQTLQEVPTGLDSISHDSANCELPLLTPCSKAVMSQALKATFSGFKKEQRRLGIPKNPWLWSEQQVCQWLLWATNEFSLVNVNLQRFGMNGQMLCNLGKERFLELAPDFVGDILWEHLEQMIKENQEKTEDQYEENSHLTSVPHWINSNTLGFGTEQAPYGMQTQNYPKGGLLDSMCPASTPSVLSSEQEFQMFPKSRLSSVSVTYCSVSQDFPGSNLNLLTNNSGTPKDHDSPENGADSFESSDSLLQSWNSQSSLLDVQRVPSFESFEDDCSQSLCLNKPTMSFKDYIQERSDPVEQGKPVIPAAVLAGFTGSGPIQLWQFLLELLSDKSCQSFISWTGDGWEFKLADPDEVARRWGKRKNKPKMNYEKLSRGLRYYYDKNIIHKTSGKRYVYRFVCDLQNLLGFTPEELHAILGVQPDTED
In short, it runs like this:
as §1

Assay [12] deals with T8, ETV7 (Homo sapiens, UniProt Q9Y603 1-341).
T8 sequence: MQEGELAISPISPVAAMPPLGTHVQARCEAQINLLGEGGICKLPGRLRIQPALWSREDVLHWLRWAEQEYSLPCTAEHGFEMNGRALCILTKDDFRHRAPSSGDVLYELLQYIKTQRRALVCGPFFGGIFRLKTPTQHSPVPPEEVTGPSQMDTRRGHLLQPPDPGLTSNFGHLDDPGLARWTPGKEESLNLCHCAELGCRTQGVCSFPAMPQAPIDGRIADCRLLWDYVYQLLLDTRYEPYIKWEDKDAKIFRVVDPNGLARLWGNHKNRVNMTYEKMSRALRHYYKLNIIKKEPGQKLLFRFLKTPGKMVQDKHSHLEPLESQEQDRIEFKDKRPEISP
Put shortly: as §1

For assay [13], the target named is T9, ELF5 (Homo sapiens, UniProt Q9UKW6-2 1-255).
T9 sequence: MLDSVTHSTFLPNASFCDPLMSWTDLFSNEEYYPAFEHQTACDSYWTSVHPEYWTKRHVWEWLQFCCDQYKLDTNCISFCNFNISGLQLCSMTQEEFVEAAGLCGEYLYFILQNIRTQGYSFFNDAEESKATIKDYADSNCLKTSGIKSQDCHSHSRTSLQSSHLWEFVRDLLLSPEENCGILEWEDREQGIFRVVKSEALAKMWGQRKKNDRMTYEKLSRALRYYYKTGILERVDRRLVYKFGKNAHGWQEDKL
Put shortly:
as §1

Assay [14] addresses ETV6 (Homo sapiens, UniProt P41212 1-452). In short, it runs like this: as §1
For assay [15], the target named is ELF4 (Homo sapiens, UniProt Q99607 1-663). Put shortly:
as §1

Sequence of ETV6 (P41212 whole entry): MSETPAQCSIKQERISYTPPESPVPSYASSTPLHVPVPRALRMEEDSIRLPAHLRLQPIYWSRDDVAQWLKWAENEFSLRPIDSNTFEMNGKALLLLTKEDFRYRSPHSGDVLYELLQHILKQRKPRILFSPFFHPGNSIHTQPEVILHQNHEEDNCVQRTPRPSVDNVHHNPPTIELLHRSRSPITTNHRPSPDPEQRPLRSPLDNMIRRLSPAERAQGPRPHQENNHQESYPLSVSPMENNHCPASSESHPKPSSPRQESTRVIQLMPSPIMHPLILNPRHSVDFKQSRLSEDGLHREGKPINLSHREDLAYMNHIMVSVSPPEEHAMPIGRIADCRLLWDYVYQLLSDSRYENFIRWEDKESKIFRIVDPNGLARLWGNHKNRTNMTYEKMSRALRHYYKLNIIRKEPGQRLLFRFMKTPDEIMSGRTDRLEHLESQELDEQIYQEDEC
Sequence of ELF1 (P32519 whole entry): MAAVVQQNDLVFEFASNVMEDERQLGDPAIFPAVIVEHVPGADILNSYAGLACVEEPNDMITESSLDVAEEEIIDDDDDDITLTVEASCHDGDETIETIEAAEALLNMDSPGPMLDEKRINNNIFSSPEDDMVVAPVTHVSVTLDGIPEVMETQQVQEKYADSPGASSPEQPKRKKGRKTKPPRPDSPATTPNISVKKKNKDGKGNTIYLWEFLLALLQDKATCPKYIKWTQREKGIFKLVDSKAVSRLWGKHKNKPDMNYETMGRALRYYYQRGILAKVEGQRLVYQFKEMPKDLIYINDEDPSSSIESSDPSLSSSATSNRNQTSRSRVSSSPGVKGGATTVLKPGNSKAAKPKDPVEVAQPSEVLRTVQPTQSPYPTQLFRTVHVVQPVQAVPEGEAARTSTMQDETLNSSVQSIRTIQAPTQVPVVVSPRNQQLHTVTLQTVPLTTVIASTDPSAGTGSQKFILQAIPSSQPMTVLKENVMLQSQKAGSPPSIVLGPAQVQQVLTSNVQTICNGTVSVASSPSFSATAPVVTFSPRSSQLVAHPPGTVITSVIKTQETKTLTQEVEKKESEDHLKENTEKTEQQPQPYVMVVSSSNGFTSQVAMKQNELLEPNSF
Sequence of CRX (O43186 whole entry): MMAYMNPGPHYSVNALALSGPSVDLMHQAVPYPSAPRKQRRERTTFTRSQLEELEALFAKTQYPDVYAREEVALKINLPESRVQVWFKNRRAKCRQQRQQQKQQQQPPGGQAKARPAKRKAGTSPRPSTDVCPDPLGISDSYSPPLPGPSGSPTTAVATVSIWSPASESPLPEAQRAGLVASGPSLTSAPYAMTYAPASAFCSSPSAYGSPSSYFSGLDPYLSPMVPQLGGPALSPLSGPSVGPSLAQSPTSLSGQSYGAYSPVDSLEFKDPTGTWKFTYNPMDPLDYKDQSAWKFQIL
Sequence of ETV1 (P50549 whole entry): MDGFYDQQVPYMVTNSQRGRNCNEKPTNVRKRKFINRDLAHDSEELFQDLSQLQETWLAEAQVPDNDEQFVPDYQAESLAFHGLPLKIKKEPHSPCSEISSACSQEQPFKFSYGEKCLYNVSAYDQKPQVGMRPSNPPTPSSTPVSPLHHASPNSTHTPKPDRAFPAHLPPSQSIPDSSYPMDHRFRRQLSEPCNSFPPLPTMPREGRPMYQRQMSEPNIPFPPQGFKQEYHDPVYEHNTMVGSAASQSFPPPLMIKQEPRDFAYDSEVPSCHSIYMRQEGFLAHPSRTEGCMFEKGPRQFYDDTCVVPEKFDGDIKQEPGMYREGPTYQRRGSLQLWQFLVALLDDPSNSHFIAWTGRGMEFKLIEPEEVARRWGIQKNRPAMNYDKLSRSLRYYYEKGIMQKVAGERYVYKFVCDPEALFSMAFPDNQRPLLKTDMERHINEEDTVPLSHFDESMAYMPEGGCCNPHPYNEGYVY
Sequence of ELF4 (Q99607 whole entry): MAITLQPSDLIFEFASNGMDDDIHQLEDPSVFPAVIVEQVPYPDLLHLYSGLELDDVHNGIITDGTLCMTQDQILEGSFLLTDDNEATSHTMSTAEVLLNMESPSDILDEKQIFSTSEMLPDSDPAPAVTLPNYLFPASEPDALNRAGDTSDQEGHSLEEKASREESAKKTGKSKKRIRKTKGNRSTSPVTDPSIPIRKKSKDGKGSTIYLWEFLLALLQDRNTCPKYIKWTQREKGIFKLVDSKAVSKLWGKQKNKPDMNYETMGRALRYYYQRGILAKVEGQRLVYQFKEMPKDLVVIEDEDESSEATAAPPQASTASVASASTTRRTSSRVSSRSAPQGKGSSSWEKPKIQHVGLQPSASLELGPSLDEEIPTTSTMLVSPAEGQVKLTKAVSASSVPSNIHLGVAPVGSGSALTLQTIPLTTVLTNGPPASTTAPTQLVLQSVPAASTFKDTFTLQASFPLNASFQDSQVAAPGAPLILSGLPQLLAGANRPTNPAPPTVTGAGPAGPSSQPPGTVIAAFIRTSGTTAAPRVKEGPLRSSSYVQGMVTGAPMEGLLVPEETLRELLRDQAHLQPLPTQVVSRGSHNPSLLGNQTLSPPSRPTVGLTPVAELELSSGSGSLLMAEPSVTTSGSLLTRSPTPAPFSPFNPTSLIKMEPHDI

Take CAAAAG: the binding signal is 1.02 fold enrichment (6-mer frequency, TF over GST control) in [1]; 1.04 fold enrichment (6-mer frequency, TF over GST control) in [2]; 1.01 fold enrichment (6-mer frequency, TF over GST control) in assay [3]; 1 fold enrichment (6-mer frequency, TF over GST control) in assay [4]; 1.08 fold enrichment (6-mer frequency, TF over GST control) in assay [5]; 1.05 fold enrichment (6-mer frequency, TF over GST control) in [6]. Moreover, the binding signal in assay [7] was 1.05 fold enrichment (6-mer frequency, TF over GST control); in assay [8], 1.06 fold enrichment (6-mer frequency, TF over GST control); in assay [9], 1.02 fold enrichment (6-mer frequency, TF over GST control); in assay [10] it was 1 fold enrichment (6-mer frequency, TF over GST control); in assay [11], 1.04 fold enrichment (6-mer frequency, TF over GST control); in assay [12], 1 fold enrichment (6-mer frequency, TF over GST control). The binding signal in [13] is 1 fold enrichment (6-mer frequency, TF over GST control); in [14], 1.01 fold enrichment (6-mer frequency, TF over GST control).
In the case of AACGGT, the binding signal is 1.06 fold enrichment (6-mer frequency, TF over GST control) in assay [1]; 1.03 fold enrichment (6-mer frequency, TF over GST control) in [15]; 1.05 fold enrichment (6-mer frequency, TF over GST control) in assay [7]; 1.01 fold enrichment (6-mer frequency, TF over GST control) in assay [14].

The values are drawn from paper PMC7862700, “An all-to-all approach to the identification of sequence-specific readers for epigenetic DNA modifications on cytosine”.
